# Rows were chosen to be rich in hits. Some 4.9% of all compounds tested hit in one or more screens of this group.
# tim10-1 inh: inhibits growth of tim10-1 mutant yeast. S. cerevisiae tim10-1 ts strain growth, BacTiter-Glo, 24 h. inhibition, % at 20 µM. 2.2% of 330,000 active. AID 463190;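 active = inhibition of at least 40%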;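 also: mutant grown at 25 °C; 0% = DMSO wells with yeast and 100% = wells holding no yeast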
# NALP3 yeast inh: blocks the NALP3 inflammasome reconstituted in yeast; 0.39% of 330,000 active; Yeast reconstituted NLRP3/ASC/caspase-1, beta-gal luminescence, 24 h; inhibition, % at 10 µM;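 active = inhibition of 50% or more; inactive = inhibition below 50%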;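 also: plate controls were induced DMSO wells for no effect and uninduced yeast grown without galactose for full effect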
# NALP1 inh: NALP1 inhibition | S. cerevisiae NALP1/ASC/caspase-1 growth, X-gal OD620, 72 h | inhibition, % at 10 µM | 0.61% of 280,000 active | AID 2071; in the data active = inhibition mostly above about 24%, no sharp cut-off; inactive = mostly below about 32%
# tim23-1 inh: inhibits growth of tim23-1 mutant yeast | S. cerevisiae tim23-1 growth, BacTiter-Glo luminescence, 24 h | inhibition, % at 20 µM | 1.3% of 330,000 active;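 active = growth inhibition of the mutant yeast at or above 50%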;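 also: temperature-sensitive mutant grown at 25 °C; plate controls were DMSO-treated mutant yeast for no effect and medium wells lacking yeast for full effect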
# SKKanGAS inh: SKKanGAS growth inhibition; S. pyogenes SKKanGAS, kanamycin growth, BacTiter-Glo, 6 h; inhibition, % at 7.5 µM; 1.3% of 300,000 active; AID 1662;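 active = mean replicate score, as percent of positive control median, at least 50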;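 also: strain carries kanamycin resistance gene driven by streptokinase promoter and grows in 40 µg/ml kanamycin; loss of luminescence reflects streptokinase promoter inhibition or plain growth inhibition; 0% = median of DMSO wells and 100% = positive control at its reference dose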
# TIM10 inh: inhibits growth of TIM10 yeast strain. S. cerevisiae TIM10 strain growth, BacTiter-Glo luminescence, 24 h. inhibition, % at 10 µM. 1.4% of 330,000 active;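 active = inhibition of 40% or more at the single tested concentration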;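 also: wild-type TIM10 isogenic control strain grown at permissive 25 °C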
# tim10-1 conf: tim10-1 yeast growth inhibition, confirmed; shares compounds with tim10-1 inh; inhibition, % at 20 µM; 56% of 7,400 active; S. cerevisiae tim10-1 ts strain growth, BacTiter-Glo, 24 h; AID 463213;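 active = inhibition of yeast growth at or above a set limit in either of two repeat tests at 20 µM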;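 also: tim10-1 mutant grown at permissive 25 °C to find synthetic lethal compounds; 0% = DMSO yeast wells and 100% = medium wells without yeast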
# tim10 confirm: confirmation of TIM10 yeast growth inhibitors | shares compounds with TIM10 inh | S. cerevisiae tim10 strain growth, BacTiter-Glo luminescence, 24 h | inhibition, % at 10 µM | 63% of 4,600 active | AID 463215;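 active = inhibition of yeast growth at or above a set limit in either of two replicates at 10 µM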;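 also: this counterscreen used the strain with wild-type TIM10; 0% = yeast with DMSO and 100% = medium wells lacking yeast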
# An asterisk follows results filed as active; / = not tested or not shown.
SMILES,tim10-1 inh,NALP3 yeast inh,NALP1 inh,tim23-1 inh,SKKanGAS inh,TIM10 inh,tim10-1 conf,tim10 confirm
COCCNC(=O)c1sc2nc(-c3ccccc3)cn2c1C,9.8,17.2,7.8,13.1,-7.1,-5.9,/,/
O=C(/C=C/c1ccc(Cl)cc1Cl)c1ccc[nH]1,46.8*,1.5,5.4,18.4,-3.3,54.3*,39.0*,39.8*
S=c1[nH]nc(-c2ccccc2)n1/N=C/c1cccc(Br)c1,36.4,17.7,11.4,30.9,11.2,27.8,/,/
O=C(NN1C(=O)c2ccccc2NC1c1ccc([N+](=O)[O-])o1)c1ccc(Br)cc1 (stereo not given),38.2,12.2,-5.3,42.9,10.2,54.9*,/,61.0*
O=C1C=CC(=O)N1CCNc1ncc(C(F)(F)F)cc1Cl,92.0*,-46.1,54.6*,47.4,76.6*,88.2*,94.3*,97.8*
CSC1=NSC2=NC(=O)/C(=C/c3coc4ccccc4c3=O)C(=N)N12,/,/,28.5,/,/,/,/,/
CCCN1Cc2cccc(C(=O)Nc3ccc4c(c3)OCO4)c2C1=O,28.5,12.9,3.0,-13.2,7.9,11.3,/,/
COc1cc(-c2n[nH]c(=S)n2-c2ccc(Br)cc2)cc(OC)c1OC,10.1,23.8,-2.2,15.0,1.3,-2.6,/,/
O=C(NCCOc1ccccc1)C1=CC=CN2CCS(=O)(=O)N=C12,-6.0,-4.8,/,-3.4,/,8.7,/,/
Nc1c(C(=O)c2ccccc2)oc2ccc(Br)cc12,44.9*,13.6,6.6,28.9,-7.9,52.1*,17.9,33.5*
CCCN1C(=O)/C(=C/c2ccc(N3CCCC3)c(C)c2)NC1=S,38.5,-0.6,3.1,21.4,33.3,28.3,/,/
C/C(=N/NC(=S)Nc1cccc(C)c1)c1cccc([N+](=O)[O-])c1,51.9*,18.7,13.3,35.9,-6.1,49.4*,42.8*,40.6*
Cc1[nH]c2ccc(F)cc2c1CCN(Cc1cccnc1)C(=S)Nc1cccc(F)c1,-0.8,24.7,-3.1,16.9,6.0,8.2,/,/
Oc1ccc(/C=N/NC(=S)NC2CC3CCC2C3)cc1 (stereo not given),42.4*,-1.0,31.4,42.5,-1.7,57.5*,29.7,27.2
O=C(Cc1ccc(S(=O)(=O)N2CCOCC2)s1)N1CCN(c2cccc(C(F)(F)F)c2)CC1,18.3,14.5,16.1,10.8,-2.9,14.1,/,/
O=C(COc1cccc(C(F)(F)F)c1)Nc1ccc(S(=O)(=O)N2CCCCC2)cc1,43.3*,18.9,/,32.6,15.7,44.9*,49.3*,59.0*
OC1CCC(NC(=S)Nc2ccc(SC(F)F)cc2)CC1 (stereo not given),19.0,11.1,5.9,18.4,-0.6,10.2,/,/
Cc1noc(C)c1NC(=O)Nc1ccc2c(c1)C(=O)N([C@H](C)CO)C[C@H](C)[C@@H](CN(C)S(=O)(=O)c1c(C)noc1C)O2,16.5,8.5,/,11.2,/,1.4,/,/
CN1CCN(/N=C/c2c3ccccc3c(Cl)c3ccccc23)CC1,47.3*,-17.9,4.6,38.7,5.8,47.2*,52.2*,46.0*
Cc1ccc(-c2nc(CS(=O)CC(=O)NCCCc3ccccc3)c(C)o2)cc1 (stereo not given),31.2,-7.7,0.4,15.7,1.2,14.7,/,/
COc1ccc([C@@H]2[C@@H]3C(=O)N(C(C)(C)C)C(=O)[C@@H]3[C@]3(C)C(=O)N(c4cccc(Cl)c4)C(=O)N23)cc1,-20.2,7.4,/,5.3,-2.9,-4.7,/,/
Cc1ccc(S(=O)(=O)N(C)C)cc1NC(=O)c1cc(-c2ccco2)nc2ccccc12,9.1,6.0,-5.0,5.4,-1.6,3.0,/,/
O=C(NC(=S)NCc1ccc(Cl)cc1Cl)c1ccco1,16.1,5.6,/,41.9,/,6.9,/,/
CCc1cc2c(=O)c(-c3nc4ccccc4[nH]3)coc2cc1OC(=O)N1CCOCC1,16.8,36.0,28.1,19.4,7.6,57.2*,/,62.4*
N/C(=N\OC(=O)N1CCOCC1)c1ccc(Br)cc1,60.4*,18.8,-4.9,36.9,5.5,50.0*,61.3*,41.0*
SMILES,tim10-1 inh,NALP3 yeast inh,NALP1 inh,tim23-1 inh,SKKanGAS inh,TIM10 inh,tim10-1 conf,tim10 confirm
CS(=O)(=O)NCCNc1ncc(C(F)(F)F)cc1Cl,3.6,25.6,-28.0,7.6,3.8,-5.8,/,/
COc1ccc(C)cc1N(C(=O)c1ccc(C#N)cc1)C1=NC(C)(C)CS1,40.0,6.6,6.0,10.8,7.2,5.0,-2.5,/
Fc1ccc(Nc2nc(N/N=C/c3ccco3)nc(N3CCCCC3)n2)cc1,12.8,23.2,14.7,40.6,67.5*,40.1*,/,21.8
COc1ccc(-c2csc(NC(=O)CC(C)C)n2)cc1,10.1,8.7,4.7,5.7,0.6,39.2,/,/
CC(=O)N1N=C(c2ccccc2)OC1c1ccc([N+](=O)[O-])s1 (stereo not given),47.0*,18.5,16.7,47.1,-8.2,51.3*,68.6*,31.6*
O=C(Nc1ccc2c(c1)OCO2)c1cccs1,37.5,30.8,12.7,39.1,5.9,47.3*,/,36.6*
CC1(C)CC(/C=C/c2ccccc2)=Nc2ccccc2N1,49.5*,22.8,11.8,46.3,-8.0,66.8*,54.2*,57.9*
S=C(NCCc1ccccc1)N/N=C/c1c(Cl)cccc1Cl,11.4,-9.7,2.0,13.4,-0.7,33.2,/,/
O=[N+]([O-])c1ccc(N2N=C(c3ccccc3)CC2c2ccccc2O)cc1 (stereo not given),12.9,19.9,14.5,8.6,98.2*,41.6*,/,59.6*
O=S(=O)(c1cccc2nonc12)N1CCCCC1,-3.1,-11.7,-4.6,-5.0,0.0,0.9,/,/
O=C(COc1nncc2ccccc12)Nc1ccc(F)c(F)c1,-1.1,5.5,0.9,-4.1,2.9,-2.1,/,/
CCOC(=O)C1CCN(C(=O)c2cc3cc4cc(OC)ccc4nc3o2)CC1,47.6*,21.7,51.2,-8.2,-7.8,52.6*,51.0*,-5.5
O=C(CSCc1ccc(Br)cc1)N=Nc1c(O)[nH]c2ccccc12,44.9*,10.1,27.0,45.3,3.1,43.0*,40.1*,33.5*
COc1ccc(C(=O)/C=C\c2ccc(NC(=O)c3cccs3)cc2)cc1,43.3*,0.0,13.2,20.3,14.2,48.3*,30.8*,40.1*
COc1ccc(S(=O)(=O)Nc2ccccc2C(=O)Nc2nc(-c3ccc(F)cc3)cs2)cc1OC,30.5,5.4,27.4,35.6,35.6,28.9,/,/
COc1ccccc1-n1c(CNC(=O)c2ccco2)n[nH]c1=S,7.6,8.7,7.2,-6.3,0.3,7.2,/,/

# Source: PubChem
